Source: PubChem BioAssay
GalR3 antagonist – human GalR3 antagonism; inhibition, % at 3 µM; actives 0.44% (n = 360,000); HEK293 GalR3-CNG cAMP membrane potential fluorescence; galR3 body fused to GalR1 C-terminus; O60755;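 active = inhibition above the screen-wide average plus 3 SD, cut at about 13% in these data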;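 note: forskolin and galanin both at EC90 stimulate the cells; cAMP rise reported by CNG channel membrane potential dye signal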
Target sequence (O60755 1-299 limits assumed): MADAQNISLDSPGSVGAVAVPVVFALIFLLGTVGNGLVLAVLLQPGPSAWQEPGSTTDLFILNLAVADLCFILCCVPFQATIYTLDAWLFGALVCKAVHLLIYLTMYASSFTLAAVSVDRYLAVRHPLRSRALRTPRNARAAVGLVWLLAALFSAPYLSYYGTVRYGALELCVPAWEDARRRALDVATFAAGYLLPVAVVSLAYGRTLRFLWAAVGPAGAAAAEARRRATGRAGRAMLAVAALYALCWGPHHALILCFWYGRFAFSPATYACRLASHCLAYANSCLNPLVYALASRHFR
Hsp70 activator – switches on Hsp70 transcription; HeLa Hsp70 promoter luciferase reporter, luminescence; scaled: vehicle 0, proteasome-inhibitor control 100%; activation, % at 10 µM; actives 0.04% (n = 200,000); AID 1203;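 active = activation above the mean across all tested compounds plus 3 SD, cutoff set per campaign, cut at about 5.5% in these data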
SMARCA2 activ – activators of SMARCA2 function. MG213 cells, MMTV-luciferase reporter, dexamethasone, overnight. activation, % at 9.1 µM. actives 1% (n = 370,000). AID 652017; in the data active = activation above about 7.8%
FXN GAA850 act – frataxin GAA850 promoter activation; HEK293 lucGAA850 FXN promoter luciferase reporter, 24 h; percent of 10 µM SAHA response; activation, % at 6 µM; actives 0.56% (n = 360,000); AID 540364;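 active = activation above the average of all compounds screened plus 3 SD, cutoff fixed separately per campaign, cut at about 7.5% in these data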
HIF act – HIF pathway transcriptional activation | AID 1910 | activation, % at 7.5 µM (by protocol) | actives 0.32% (n = 300,000) | U2OS HRE-luciferase reporter, luminescence; normalized: DMSO 0%, desferrioxamine 100%;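 active = mean activation of at least 10% of the iron chelator positive control signal, with at least half of replicates also reaching 10%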
Of the large screens only hits and unclear results are named; the others gave an inactive call. This is a sample that favours compounds with a hit; in the whole collection about 2.2% have one here.

Cc1ccc(C(=O)N/N=C/c2cc(Br)ccc2O)cn1	HIF act 16 (no result: Hsp70 activator)
Cc1ccc2c(c1)-c1nc3ccccc3cc1C2=NC1CCCCC1	SMARCA2 activ 9.5 (no result: HIF act)
Oc1cccc(N2CCN(c3cccc(O)c3)CC2)c1	SMARCA2 activ 7.8 (no result: Hsp70 activator, FXN GAA850 act, HIF act)
Cc1c(NCc2nc3ccccc3[nH]2)c(=O)n(-c2ccccc2)n1C	SMARCA2 activ 7.8
CN1[C@@H](Cc2ccccc2)COc2cccc(N3CCCC3)c2S1(=O)=O	none (no result: GalR3 antagonist, Hsp70 activator, FXN GAA850 act, HIF act)
Cc1ccc(S(=O)(=O)NCc2cn3c(C)csc3n2)cc1	none
Clc1c(-c2ccccc2)nc2ccccn12	none (no result: Hsp70 activator)
O=C(Cc1ncc(C(F)(F)F)cc1Cl)NCCc1ccccn1	SMARCA2 activ 7.9
CCCC(=O)NC(c1ccccc1OC)c1ccc2cccnc2c1O (stereo not given)	HIF act 69 (no result: GalR3 antagonist, SMARCA2 activ)
S=C1NCCOc2ccccc21	none (no result: Hsp70 activator, FXN GAA850 act, HIF act)
CCCN1C(=O)/C(=C/c2ccncc2)SC1=S	none
CCN1C(=O)Cc2cc(S(=O)(=O)N3CCOCC3)ccc21	none
CCCCCCCCN1CN2Cc3ccccc3C2CS1(=O)=O (stereo not given)	none (no result: GalR3 antagonist, Hsp70 activator, FXN GAA850 act, HIF act)
CC(C)NC(=O)c1ccccc1-c1ccccc1	none
COc1ccccc1-c1cc(C(F)(F)F)nc(S(=O)(=O)CCCC(=O)NC(C)C)n1	HIF act 24
Cc1ccc(NC(=O)CSC2=NN3CCCC(=O)N=C3S2)c(C)c1	none
COC(=O)c1ccccc1-c1ccc(C(c2c(C)[nH][nH]c2=O)c2c(C)[nH][nH]c2=O)o1	SMARCA2 activ 7.9
Nc1ccn([C@@H]2O[C@H](C(=O)N3CCN(CCO)CC3)[C@@H](O)[C@H]2O)c(=O)n1	none (no result: Hsp70 activator, FXN GAA850 act, HIF act)
Cc1nccn1CCCNC(=O)c1nc(Cn2cc([N+](=O)[O-])cn2)no1	GalR3 antagonist 13 (no result: Hsp70 activator)
C[C@@H]1CCN(C2CC2)S(=O)(=O)c2c(cccc2N2CC[C@H](N(C)C)C2)O1	none (no result: GalR3 antagonist, Hsp70 activator, FXN GAA850 act, HIF act)
C[C@@H]1COc2cc(NCCCN3CCOCC3)ccc2S(=O)(=O)N1	none (no result: Hsp70 activator, FXN GAA850 act, HIF act)
CC(=O)Nc1ccc(Nc2ncnc3c2cnn3-c2cccc(C)c2)cc1	SMARCA2 activ 7.9
CCCOc1cccc(C2C(C(=O)c3ccco3)=C(O)C(=O)N2CCCn2ccnc2)c1 (stereo not given)	HIF act 39 (no result: Hsp70 activator)
CCOc1ccc(-n2c(SCc3ccc(C#N)cc3)nnc2-c2cccnc2)cc1	GalR3 antagonist 63
COc1ccc2c(c1OC)C(C1c3c(cc4c(c3OC)OCO4)CCN1C)OC2=O (stereo not given)	none
CCn1c2ccccc2c2cc(NC(=O)COC(=O)c3ccc(F)cc3Cl)ccc21	none (no result: GalR3 antagonist, Hsp70 activator, FXN GAA850 act, HIF act)
COc1ccccc1C(=O)n1nc(C)cc1C	none
CN(C)P(=O)(Nc1cccc2ccccc12)Nc1cccc2ccccc12	none (no result: Hsp70 activator, HIF act)
Brc1ccc(-c2cn3c(n2)SCC3)cc1	none
Oc1c(C(Nc2nc3ccccc3s2)c2ccco2)ccc2cccnc12 (stereo not given)	HIF act 31
CCOc1ccc(C(=O)CSc2nnc(SCc3ccc(Cl)cc3)s2)cc1	none (no result: GalR3 antagonist, Hsp70 activator, FXN GAA850 act, HIF act)
CCCCc1nnc(NC(=O)c2ccc3[nH]c(=O)c(=O)[nH]c3c2)s1	HIF act 197 (no result: Hsp70 activator)
Cc1ccc(S(=O)(=O)N2CCCCC2)cc1NC(=O)Cn1ncc(Cl)c(Cl)c1=O	none (no result: Hsp70 activator, HIF act)
O=C(Cn1cnc2ccccc2c1=O)N1CCN(Cc2ccc(F)cc2)CC1	none (no result: GalR3 antagonist, Hsp70 activator, FXN GAA850 act, HIF act)
Cn1nc(C(=O)NCCCN2CCCCC2)c2c1-c1ccccc1S(=O)(=O)C2	HIF act 19 (no result: GalR3 antagonist, Hsp70 activator, SMARCA2 activ)
O=C(CS(=O)(=O)c1ccccc1)Nc1ccc(N2CCOCC2)cc1	HIF act 20
Cc1cc(-c2n[nH]c(=S)n2/N=C/C(Cl)=C/c2ccccc2)n[nH]1	none
c1ccc(-c2cn3c(n2)SCC3)cc1	SMARCA2 activ 7.8
CCCC(=O)NC(c1ccc2c(c1)OCO2)c1cc(Cl)c2cccnc2c1O (stereo not given)	HIF act 12 (no result: GalR3 antagonist, SMARCA2 activ)
CC1CCN(Cc2c(C(=O)N/N=C/c3cc(Cl)ccc3O)nnn2-c2nonc2N)CC1	HIF act 40 (no result: Hsp70 activator)
COc1cc(C(=O)NCCc2nc3ccccc3n2C)cc(OC)c1OC	HIF act 95
CC1CCC(NC(=O)c2cc3c(s2)CS(=O)(=O)C3)CC1 (stereo not given)	none (no result: HIF act)
CN(C)CCNC(=O)Cc1ncc(C(F)(F)F)cc1Cl	none
CCOC(=O)c1ccc(-c2ccc3c(c2)CCC3)nc1C	SMARCA2 activ 7.9 (no result: Hsp70 activator)
CC1=[N+](C)c2c(ccc3cccnc23)C1(C)C	GalR3 antagonist 24 (no result: HIF act)
FC(F)(F)c1ccc(-c2nc(=S)[nH][nH]2)cc1	HIF act 96 (no result: Hsp70 activator)
COc1ccc(CN(C)C(=O)c2ccc(OCC(=O)Nc3cccc(C(F)(F)F)c3)c(OC)c2)c(OC)c1	GalR3 antagonist 55 (no result: Hsp70 activator)
CCOC(=O)c1ccc(N2Cc3ccccc3C2=NC(=O)c2cccc([N+](=O)[O-])c2)cc1	FXN GAA850 act 7.8 (no result: Hsp70 activator)
COc1ccc(OC)c(-c2cc(C(=O)NCCCn3ccnc3)no2)c1	none
CN(C)c1nc(-c2ccccn2)nnc1-c1ccccc1	HIF act 105
O=C(Nc1ccc(Cl)cc1)C1CCCN1S(=O)(=O)c1cccc2cccnc12 (stereo not given)	none (no result: GalR3 antagonist, Hsp70 activator, FXN GAA850 act, HIF act)
O=C(Nc1ccc(Br)cc1)OC1CC2CC1[C@H]1CCCCN1C2 (stereo not given in full)	none (no result: GalR3 antagonist, Hsp70 activator, FXN GAA850 act, HIF act)
Cc1cc(NC(=O)c2ccc(Cl)cc2)no1	none
O=C(Nc1ccc(Cl)c(Cl)c1)C1CCCN1S(=O)(=O)c1cccc2cccnc12 (stereo not given)	none (no result: GalR3 antagonist, Hsp70 activator, FXN GAA850 act, HIF act)
CCC(C)(C)c1ccc2c(c1)C(=O)c1ccccc1C2=O	none
O=S(=O)(CCSc1nc2ccccc2s1)c1nc2ccccc2s1	HIF act 13
OC(CNCc1ccc(-c2ccccc2)cc1)c1ccccc1 (stereo not given)	none
COC(=O)[C@]12C[C@H](CC(=O)N3CCN(C(=O)c4ccco4)CC3)C(=O)N(Cc3ccccc3)C1=C[C@H](C1CCCC1)O[C@@H]2C	none (no result: Hsp70 activator, FXN GAA850 act, HIF act)
COc1ccc2oc(=O)c(C(=O)NC3CCCCCC3)cc2c1	HIF act 9.9 (no result: Hsp70 activator)
O=C(c1cc(COc2ccc3ncccc3c2)on1)N1CCCC(O)C1 (stereo not given)	none
COc1ccccc1N1CCN(C(=O)C(=O)N/N=C/c2cccc(O)c2)CC1	none
